Giardia FBPA inh-1 = Giardia lamblia aldolase inhibition. purified Giardia FBPA. Potency, µM (top dose mostly 59.6 µM), hits mostly inhibitors. 290,000 compounds, 0.71% hits; further: nearly all actives have a fitted effect of over 55% in size
Target sequence (A8B2U2 whole entry, looked up): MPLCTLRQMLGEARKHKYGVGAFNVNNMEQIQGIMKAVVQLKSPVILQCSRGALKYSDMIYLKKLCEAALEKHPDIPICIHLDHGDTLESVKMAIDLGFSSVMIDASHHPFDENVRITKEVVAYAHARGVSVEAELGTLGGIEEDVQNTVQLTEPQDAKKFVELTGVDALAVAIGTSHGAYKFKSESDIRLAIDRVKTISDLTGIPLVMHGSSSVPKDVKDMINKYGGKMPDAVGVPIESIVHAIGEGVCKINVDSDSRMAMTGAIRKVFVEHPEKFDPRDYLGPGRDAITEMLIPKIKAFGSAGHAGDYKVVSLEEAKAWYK
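40 nM FBPA preincubated 10 min at RT with compound (up to 57.5 uM final), then substrate plus GAPDH/TPI/NAD/arsenate coupling and diaphorase/resazurin added. Fluorescence read after 20 min at RT, 525/598 nm.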
FMDV inh = foot and mouth disease virus antiviral activity | FMDV antiviral cell-based qHTS | Potency, µM (titrated, usually from 57.9 µM), usual class: inhibitors | 410,000 compounds, 1.2% hits | AID 1159524; calls by dose curve; tested in HEK293T cells; further: read-out not given here; nearly all actives have a fitted effect of over 45% in size
HCMV antiviral = inhibitors of human cytomegalovirus. HFF cells, HCMV-luciferase reporter, 72 h; hits give low values. activity change, negative = inhibition, % at 57.5 µM. 410,000 compounds, 4.5% hits. AID 1259415; in the data active means activity change below about -60%; inconclusive means no clear call, values can overlap the other calls; inactive means above about -39%
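Steps: HFFs plated, 16 h 37C; compounds added; HCMV-luciferase added to MOI 1 PFU/cell; 72 h 37C; OneGlo reagent, 5 min room temperature; luminescence read, normalized to controls.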
Vaccinia Venus = vaccinia inhibition (Venus reporter); Vaccinia virus Venus reporter expression, fluorescence; Potency, µM (series often up to 36.5 µM), hits mostly inhibitors; 330,000 compounds, 0.46% hits; calls by dose curve; tested in A549 cells; further: nearly all actives have a fitted effect of over 30% in size
HCV inhibitor = inhibitors of hepatitis C virus infection; 340,000 compounds, 3.4% hits; AID 651820; Huh7.5.1 HCVcc-Cre infection, luciferase reporter, 44 h; Potency, µM (doses to about 41.8 µM), most hits filed as inhibitors
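A cell-based infection assay in which seeded cells (1,000 per well) receive test compound after 4 h, are inoculated with HCVcc-Cre at approximately 0.5 moi, and are incubated 44 h before luminescence detection.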
VACV mCherry inh = vaccinia inhibition (mCherry reporter) | 310,000 compounds, 0.63% hits | Vaccinia virus mCherry reporter infection, fluorescence | Potency, µM (top dose mostly 36.5 µM), most hits filed as inhibitors; calls by dose curve; tested in A549 cells; further: nearly all actives have a fitted effect of over 35% in size
Giardia growth = Giardia lamblia growth inhibition; shares compounds with Giardia FBPA inh-1; 1,500 compounds, 5% hits; Giardia lamblia trophozoite growth inhibition; Potency, µM (doses to about 57.5 µM), usual class: inhibitors;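 further: trophozoites exposed to compound for 48 h at 37 °C; nearly all actives have a fitted effect of over 70% in size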
Mammal cell tox = counter-screen for Giardia aldolase inhibitors: mammalian cell toxicity; 1,500 compounds, 4% hits; AID 2786; Potency, µM (doses to about 57.5 µM), actives largely listed as inhibitors; shares compounds with Giardia FBPA inh-1; mammalian cell viability counter-screen, qHTS;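 further: Chinese hamster ovary cells used as mammalian cytotoxicity surrogate; viability measured as cellular ATP by luminescence; compound exposure lasted 48 h before reading; nearly all actives have a fitted effect of over 60% in size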
Giardia FBPA inh-2 = confirmation of Giardia fructose-bisphosphate aldolase inhibitors; 1,500 compounds, 5% hits; shares compounds with Giardia FBPA inh-1; Potency, µM (doses to about 57.5 µM), actives largely listed as inhibitors; purified Giardia aldolase enzyme activity, qHTS; further: nearly all actives have a fitted effect of over 45% in size
Rabbit aldolase = rabbit FBP aldolase inhibition by Giardia aldolase hits; Rabbit muscle FBPA enzyme inhibition, selectivity counter-screen; AID 2794; Potency, µM (highest dose often 57.5 µM), usual class: inhibitors; 1,500 compounds, 4% hits; shares compounds with Giardia FBPA inh-1; further: nearly all actives have a fitted effect of over 60% in size
Target sequence (P00883 whole entry, looked up): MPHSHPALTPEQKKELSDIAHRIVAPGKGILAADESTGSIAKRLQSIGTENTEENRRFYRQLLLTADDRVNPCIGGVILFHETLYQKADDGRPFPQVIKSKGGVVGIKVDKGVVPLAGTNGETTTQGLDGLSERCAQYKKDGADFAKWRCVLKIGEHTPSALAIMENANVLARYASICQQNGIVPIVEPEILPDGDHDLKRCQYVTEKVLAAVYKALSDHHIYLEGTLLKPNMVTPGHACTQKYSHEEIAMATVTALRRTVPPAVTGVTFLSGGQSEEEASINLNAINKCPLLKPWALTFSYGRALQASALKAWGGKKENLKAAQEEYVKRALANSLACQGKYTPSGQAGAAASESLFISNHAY
GAPDH counter = counter-screen for Giardia aldolase inhibitors: GAPDH coupling enzyme; AID 2795; GAPDH coupling enzyme counterscreen, biochemical, qHTS; Potency, µM (highest dose often 57.5 µM), most hits filed as inhibitors; 1,500 compounds, 6% hits; shares compounds with Giardia FBPA inh-1; further: nearly all actives have a fitted effect of over 55% in size
Numbers stand for hits; n = inactive; u = inconclusive; x = no result shown; [ ] = dose if it differs, or a comment. In the library only some 7.5% were active in any assay of this set; here they are far more common. Unless noted, the call rests on the fitted dose curve; in most records, active means well fitted curve in the direction sought with a large enough effect; inconclusive means small, poorly fitted or top-dose-only effect, or another doubt; inactive means no such curve, though single readings can be large; an effect the other way counts as inactive or inconclusive.

SMILES	Giardia FBPA inh-1	FMDV inh	HCMV antiviral	Vaccinia Venus	HCV inhibitor	VACV mCherry inh	Giardia growth	Mammal cell tox	Giardia FBPA inh-2	Rabbit aldolase	GAPDH counter
CC(=O)N(C)c1ccc(N=Nc2c(C)[nH]n(-c3ccccc3)c2=O)cc1	4.5µM	u	n	x	u	x	n	n	n	n	n
O=C(O)c1ccc(NC(=S)NC(=O)c2cccnc2)cc1	3.5µM	n	n	n	n	n	n	n	n	n	n
COc1ccc(OC)c(N=c2ssnc2Cl)c1	18µM	n	n	n	n	n	u	n	n	n	n
O=C1CSC(=Nc2ccc(O)cc2)N1	n	n	n	x	n	x	x	x	x	x	x
S=C(c1ccc(Br)cc1)N1CCN(Cc2ccccc2)CC1	14µM	u	n	x	n	x	u	n	u	u	u
COc1ccc(C2=Nc3ccccc3N(C(=O)c3cccnc3)C2C(=O)NC(C)(C)C)cc1 (centres undefined)	x	n	n	n	x	n	x	x	x	x	x
CCN(CC(=O)Nc1ccccc1OC)CC(=O)Nc1ccccc1-c1ccccc1	18µM	n	n	n	u	n	n	n	n	n	n
COc1c(O)ccc(/C=C(\C#N)c2nc3ccccc3[nH]2)c1[N+](=O)[O-]	u	n	n	n	n	n	u	n	n	n	n
CCN(CC(=O)NCc1ccc(F)cc1)C(=O)CN1CCN(c2ccc(OC)cc2)CC1	7.9µM	n	n	n	n	n	n	n	n	n	n
O=[N+]([O-])c1cc(Cl)ccc1Sc1cccc2cccnc12	u	x	n	n	n	n	x	x	x	x	x
COc1ccc(CN(C)S(=O)(=O)c2nnc(NC(=O)c3ccc(C)cc3)s2)cc1OC	25µM	n	n	x	n	x	n	n	u	u	20µM
CN(C)c1ccc(C(=S)N2CCN(Cc3ccccc3)CC2)cc1	6.3µM	n	u	x	n	x	n	n	n	u	u
CC1=NN(C(N)=S)C(C)(C)C1	11µM	n	n	x	n	x	n	n	n	n	n
CCc1ccc(NC(=O)CN2CCN(Cc3ccccc3)S2(=O)=O)cc1	x	n	n	n	x	n	x	x	x	x	x
Cc1ccc(NC(=S)NCCSc2ccc(Cl)cc2)cc1	n	n	u	n	n	n	x	x	x	x	x
O=C(NC1CCCCCC1)C(=S)NC1CCCCC1	18µM	n	n	n	n	n	u	n	n	n	n
Cn1c(SCC(=O)N2c3ccccc3Sc3ccccc32)nc2ccccc21	n	n	u	n	n	n	x	x	x	x	x
CCOC(=O)c1c(N2CCN(c3ccccc3)CC2)cc(C)nc1C	14µM	u	u	x	n	x	u	n	n	n	n
Cc1nc2ccccc2c(=O)n1CCc1ccc(O)cc1	n	n	n	n	n	n	x	x	x	x	x
CC1(c2ccccc2)NC(=O)N(CC(=O)Nc2cc(S(=O)(=O)N3CCOCC3)ccc2Cl)C1=O (centres undefined)	n	n	u	n	n	n	x	x	x	x	x
COC(=O)c1ccc(NC(=S)NC(=O)c2cccnc2)cc1	7.1µM	n	n	n	n	n	n	n	n	n	n
O=C1CSC(=S)N1	7.9µM	n	n	n	n	n	n	n	n	n	n
Cn1cnc(Sc2ncnc3nc[nH]c23)c1[N+](=O)[O-]	14µM	u	n	x	n	x	u	n	n	n	n
Cc1cnn(C(=S)NCc2ccco2)c1	16µM	n	n	x	n	x	n[10.4 µM]	n	n	n	n
Nc1ccc(N2CCCCC2)c(S(=O)(=O)Nc2ccccc2Cl)c1	16µM	n	u	n	n	n	n	n	n	n	n
SMILES	Giardia FBPA inh-1	FMDV inh	HCMV antiviral	Vaccinia Venus	HCV inhibitor	VACV mCherry inh	Giardia growth	Mammal cell tox	Giardia FBPA inh-2	Rabbit aldolase	GAPDH counter
Nn1cnnc1N/N=C/c1ccc(Cl)cc1Cl	n	n	u	u	u	8.9µM	n	u	5.8µM	8.2µM	9.2µM
Cc1cc(C[n+]2ccsc2N)c2ncccc2c1	n	n	n	x	n	x	x	x	x	x	x
CCOC(=O)c1cc(OC(=O)c2cccc(Cl)c2)n(-c2ccccc2)n1	x	n	n	n	x	n	x	x	x	x	x
O=[N+]([O-])c1cc([N+](=O)[O-])c(N2CCOCC2)cc1NCc1ccccc1	n	n	u	x	u	x	x	x	x	x	x
CC(=O)Nc1ccc(NC(=O)CSc2nc3c([nH]c4ccccc43)c(=O)n2-c2ccccc2F)cc1	x	n	n	n	u	n	x	x	x	x	x
COc1ccc(CCC(C)N2CCC(Oc3ccc(C(=O)N4CCCC4)cc3)CC2)cc1 (centres undefined)	x	n	n	n	u	n	x	x	x	x	x
CC12CCC=CC1C(c1ccc(F)c(Br)c1)N(Cc1ccccc1)C2=O (centres undefined)	n	x	x	x	x	x	x	x	x	x	x
CC(=O)Nc1nc(-c2ccc(Cl)cc2)nc(C)c1C(C)=O	7.1µM	n	n	x	n	x	n[10.4 µM]	n	n	n	n
CCOc1ccc(N=Nc2c(C)[nH]n(-c3ccccc3)c2=O)cc1	7.9µM	n	n	n	n	n	n	n	n	n	n
N#Cc1cc(Oc2ccccc2)c(-n2nnc3ccccc32)cc1C#N	n	n	n	x	n	x	x	x	x	x	x
COc1ccc(CNC(=O)CN(C)Cc2ccc(C(C)(C)C)cc2)cc1	22µM	n	n	n	n	n	n[10.4 µM]	n	n	n	n
N#CC1=C(N)Oc2c(O)cc3ccccc3c2C1c1ccsc1 (centres undefined)	18µM	u	n	n	u	n	n[10.4 µM]	n	u	u	u
CNCCC1Sc2ccccc2Oc2ccccc21 (centres undefined)	18µM	n	n	n	n	n	n	n	n	n	n
O=C(CNC(=O)c1ccc(F)cc1)OCc1cc(=O)n2ccsc2n1	x	n	n	n	x	n	x	x	x	x	x
Cc1cn([C@H]2C[C@H](O)[C@@H](CNS(=O)(=O)N3CCCC3)O2)c(=O)[nH]c1=O	x	n	n	n	x	n	x	x	x	x	x
CC(NC(=O)C1CCOCC1)c1nnc2n1CCN(Cc1ccc(F)cc1)CC2 (centres undefined)	x	n	x	n	x	n	x	x	x	x	x
Cc1ccccc1NC(=S)N1CCN(Cc2ccc3c(c2)OCO3)CC1	n	u	n	n	n	n	x	x	x	x	x
COc1ccc(N2CC(C(=O)Nc3nnc(SCC(=O)N4CCOCC4)s3)CC2=O)cc1 (centres undefined)	x	n	n	x	n	x	x	x	x	x	x
O=C(OCc1ccccc1C(F)(F)F)c1cc([N+](=O)[O-])ccc1N1CCOCC1	n	n	n	n	u	u	x	x	x	x	x
O=C(NNC(=O)c1ccccn1)c1cccc([N+](=O)[O-])c1	10µM	n	n	u	n	n	u	u	n	n	n
CCN1CCN(C(=S)c2ccc(O)cc2)CC1	8.9µM	n	n	n	n	n	n	n	n	n	n
CCn1c(SCC(=O)c2ccc(O)c(O)c2)nnc1-c1ccccc1	2.2µM	n	n	n	u	n	n	n	n	n	n
CCOC(=O)c1c(N)sc(C(N)=O)c1C	n	n	n	n	n	n	x	x	x	x	x
